The compounds below were run on CDKL1. Details: concentration: 1 μM, replicates: in singlicate; n = 1.
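Note: KINOMEscan kinase panel screen.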

In order of rising “%Inh” value:
1. CN(C)CCN(C)C(=O)c1cc(-c2ccncc2)c(-c2ccc(Cl)c(O)c2)o1.Cl.Cl [SB-710397]  0%
2. CC(=O)Nc1nc2cnc(Nc3cc(NC(=O)c4cccc(CCC#N)c4)ccc3C)nc2s1  0%
3. Cn1cncc1-c1ccc2ncnc(Nc3ccc(OCc4ccccc4)cc3)c2c1 [GW320571]  0%
4. CSc1nn2c(=O)cc(N3CCOCC3)nc2n1Cc1cccc(C(F)(F)F)c1C [GSK2363608]  0%
5. CN1C(=O)C(Nc2ccc(Cl)c(C(=O)O)c2)=C(c2ccc(Cl)cc2)C1=O [SB-404290]  1%
6. COC(=O)c1c(-c2ccccc2)c2cc(OC)ccc2c(=O)n1Cc1ccccc1  3%
7. COc1cc2nccc(Nc3ccc(NC(=O)c4ccc(C)cc4)c(O)c3)c2cc1OC.Cl [GW440132]  4%
8. COc1ccc(Nc2nccc(NCCNC(=O)Nc3ccccc3F)n2)cc1 [GSK1379901]  4%
9. Nc1ncnc2[nH]c(-c3ccccc3)nc12 [AH5015]  6%
10. Cl.NC(=O)c1cccc(Nc2nccc(Nc3ccc(Oc4cccc(Cl)c4)c(Cl)c3)n2)c1 [GW659008]  9%
11. COc1cc2ncn(-c3cc(OCC4CCCO4)c(C(N)=O)s3)c2cc1OC (stereo not shown) [GSK204607]  11%
12. COc1ccccc1-c1ccc2c(NC(=O)C3CC3)n[nH]c2n1 [SB-711239]  18%
13. CS(=O)(=O)c1ccc(-c2c(-c3ncn[nH]3)sc(N3CCOCC3)c2C#N)cc1  22%
